Several values for one entry are separate records, joined by “and”; a condition that tells them apart may be missing. Identical values can stand only once. Inconclusive results are not listed. Some structures have more than one record in an assay (separate samples or runs), and their calls can disagree. Activity calls are given as the source filed them. Calls come from the whole dose curve; as a rule, active = well fitted activation curve with a large enough effect in the signal ratio in the repeat runs (not every such curve was filed as active); inconclusive = weak or mixed curves; inactive = flat fitted curve, though single readings scatter; the % refers to the signal ratio.
% is set by controls: 0 for no effect and ±100 for the full control effect; potency is the fitted concentration of half-maximal effect.

This assay can be described thus: qHTS assay to identify small molecule agonists of H2AX (AID 1224845). The settings on record: CHO-K1 phospho-H2AX Ser139 HTRF, 3 h; series mostly up to 154 µM; activation (H2AX phosphorylation): at the top concentration. The text has this:
National Center for Advancing Translational Sciences [NCATS]
NIH Chemical Genomics Center [NCGC]
U.S. Environmental Protection Agency [EPA]
National Institutes of Environmental Health Sciences [NIEHS]
National Toxicology Program [NTP]
U.S. Food and Drug Administration [FDA]
HTRF phospho-H2AX (Ser139) assay (Cisbio Bioassays, US) enables the quantitative detection of the histone variant H2AX when phosphorylated on serine 139. When double-stranded DNA breaks, either by ionizing radiation or endogenous physiological processes, H2AX becomes phosphorylated at Ser139. This phospho-Ser139 serves as a sensitive biomarker for the detection of such breaks, localizing the site of DNA repair. So, HTRF phospho-H2AX Ser139 is a pertinent assay to study genome stability, the cell cycle, DNA repair, and it serves as a biomarker for cancer, and to understand aging. Wild type CHO-K1 cells were used to identify the inducers of Phospho-H2AX Ser 139 from the Tox21 10K compound collections.
Tox21 Assay Protocol Summary:
The CHO-K1 cells suspended in culture medium containing 10% FBS were dispensed at 1000 cells/ 3 ul/well in 1536-well white wall/solid bottom plates (Greiner Bio-One North America, NC) using a Multidrop Combi (Thermo Fisher Scientific Inc., Waltham, MA). After the assay plates were incubated at 37C overnight, 23 nl of compounds at 15 concentrations (from 5-48 columns) or positive control (from 1 to 4 columns) were transferred to the assay plates using a Pintool station (Wako, San Diego, CA) into each well resulting in a final DMSO concentration of 0.76%. After 3hr incubation at 37C, 1 uL/well Supplemented Lysis buffer (diluted 100 fold blocking reagent in lysis buffer) (HTRF Phospho-H2A.X (S139) Assay kit from Cisbio US Inc., Bedford, MA) was added using a Flying Reagent Dispenser (FRD) (Aurora Discovery, CA). After 10sec spin at 1000 rpm in a plate centrifuge, the assay plates were incubated at room temperature for 30 min. Then followed by the addition of 1 uL/well detection buffer (containing a mixture of two antibodies, one labeled with cryptate, Anti pH2AX (S139)-K and another labeled with d2, Anti H2AX-d2) using FRD. After incubation at room temperature for 24 hr, the time resolved fluorescence at excitation 320 nm and emissions at 665 nm and 620 nm was measured using an Envision plate reader (PerkinElmer, Waltham, MA).
(Quantitative high-throughput screening tests each substance at several concentrations.)
For `C=CCOC(N)=O`, the “activation (H2AX phosphorylation)” value is -0.297% (inactive).

For the molecule `C[C@H]1O[C@@H](O[C@H]2[C@@H](O)C[C@H](O[C@H]3[C@@H](O)C[C@H](O[C@H]4CC[C@@]5(C)[C@H](CC[C@@H]6[C@@H]5CC[C@]5(C)[C@@H](C7=CC(=O)OC7)CC[C@]65O)C4)O[C@@H]3C)O[C@@H]2C)C[C@H](O)[C@@H]1O`, the Potency entry is “inactive”.

For the molecule `CC(c1ccc(O)cc1)c1ccc(O)cc1`, the Potency result was “inactive and 56.6 µM (active)”.

For the molecule `Fc1cccc(Cl)c1CCl`, the “activation (H2AX phosphorylation)” value was -2.39% (inactive).

Regarding `O=CC(Br)(Br)Br`, the Potency was 31.8 µM (active).

As to `Oc1cccc(-c2ccccc2)c1`, the “activation (H2AX phosphorylation)” value is -3.66% (inactive).

Turning to `Cc1cc(Cl)ccc1O[C@H](C)C(=O)O`, the “activation (H2AX phosphorylation)” value is -1.07% (inactive).

`CCCCCCCCc1ccc(O)cc1`: the Potency is 36 µM (active).

As for `CC(C)OC(=S)S`, the Potency was 35.7 µM (active).

Take `CCCN(CCC)c1c([N+](=O)[O-])cc(S(N)(=O)=O)cc1[N+](=O)[O-]`: the Potency is 101 µM (active).

In the case of `c1ccc2cc3c(cc2c1)-c1cccc2cccc-3c12`, the “activation (H2AX phosphorylation)” value was -0.146% (inactive).

On to `COC[C@H](C)N(C(=O)CCl)c1c(C)csc1C`, for which the “activation (H2AX phosphorylation)” value was 0.228% (inactive).

As for `Cn1[nH]nnc1=S`, the “activation (H2AX phosphorylation)” value is -0.464% (inactive).

For `O=C(CCl)Nc1ccccc1`, the Potency is 80 µM (active).

For `Cc1cc(SCc2sc(-c3ccc(C(F)(F)F)c(F)c3)nc2C)ccc1OCC(=O)O`, the “activation (H2AX phosphorylation)” value is 0.756% (inactive).

Regarding `O=[N+]([O-])c1ccc(Oc2ccc(C(F)(F)F)cc2[N+](=O)[O-])cc1`, the “activation (H2AX phosphorylation)” value was -2.54% (inactive).

Take `CCCN(CCC)CCc1c[nH]c2ccccc12`: the “activation (H2AX phosphorylation)” value was 1.77% (inactive).

`CC(=O)[O-].[Tl+]`: the “activation (H2AX phosphorylation)” value is 3.37% (inactive).

As for `CC1(C)CN=C(NN=C(/C=C/c2ccc(C(F)(F)F)cc2)/C=C/c2ccc(C(F)(F)F)cc2)NC1`, the “activation (H2AX phosphorylation)” value was -11% (inactive).

Take `C[C@]12CC[C@@H]3c4ccc(OC(=O)N(CCCl)CCCl)cc4CC[C@H]3[C@@H]1CC[C@@H]2O`: the “activation (H2AX phosphorylation)” value is 0.617% [at 70.9 µM] (inactive).

With `Oc1ccc(I)cc1`, the “activation (H2AX phosphorylation)” value was -0.0638% (inactive).

As to `N#CCCC(Br)(C#N)CBr` (stereo not given), the Potency was 35.7 µM (active).

`Nc1ccc([N+](=O)[O-])cc1Cl`: the “activation (H2AX phosphorylation)” value is -0.817% (inactive).

For the molecule `Cc1cc(C(C)(C)c2cc(C)c(O)c(C)c2)cc(C)c1O`, the “activation (H2AX phosphorylation)” value was 0.0276% (inactive).

As for `O=C(CCl)C(Cl)Cl`, the Potency is 40.5 µM (active).

As for `N#CCc1ccc(Cl)cc1`, the “activation (H2AX phosphorylation)” value was -0.725% (inactive).

As to `Cc1cccc(OP(=O)(Oc2cccc(C)c2)Oc2cccc(C)c2)c1`, the “activation (H2AX phosphorylation)” value is -0.919% (inactive).

In the case of `COC12CC[C@@]3(C[C@@H]1C(C)(O)C(C)(C)C)[C@H]1Cc4ccc(O)c5c4[C@@]3(CCN1CC1CC1)[C@H]2O5` (stereo not given in full), the Potency was 56.3 µM (active).

Consider `CCCOCC(=Nc1ccc(Cl)cc1C(F)(F)F)n1ccnc1`, for which the “activation (H2AX phosphorylation)” value was -0.842% (inactive).

For `COS(=O)(=O)c1ccc(C)cc1`, the “activation (H2AX phosphorylation)” value is -4.25% (inactive).

As for `CC(C)(C)C(O)/C(=C\c1ccc(Cl)cc1Cl)n1cncn1` (stereo not given), the “activation (H2AX phosphorylation)” value was -4.83% (inactive).

As to `CCOC(=O)c1ccccc1S(=O)(=O)NC(=O)Nc1nc(Cl)cc(OC)n1`, the “activation (H2AX phosphorylation)” value was -1.43% (inactive).

Take `COP(=O)(OC)SCn1c(=O)oc2cc(Cl)cnc21`: the “activation (H2AX phosphorylation)” value was -0.377% (inactive).

Regarding `CC(C)C(=O)Cl`, the “activation (H2AX phosphorylation)” value was -0.702% (inactive).

As for `N#Cc1c(-c2ccc(Cl)cc2)[nH]c(C(F)(F)F)c1Br`, the “activation (H2AX phosphorylation)” value was 4.53% (inactive).

For `Clc1ccc(C(c2ccc(Cl)cc2)C(Cl)(Cl)Cl)cc1`, the Potency was 0.161 µM (active).

With `N#CNC#N`, the “activation (H2AX phosphorylation)” value was -4.25% (inactive).

On to `Cl/C=C\CCl`, for which the “activation (H2AX phosphorylation)” value is -2.71% (inactive).

With `O=C(O)COc1nc(Cl)c(Cl)cc1Cl`, the “activation (H2AX phosphorylation)” value was -3.81% (inactive).

In the case of `CC1(C)C(/C=C(\Cl)C(F)(F)F)C1C(=O)OC(C#N)c1cccc(Oc2ccccc2)c1` (stereo not given), the “activation (H2AX phosphorylation)” value was -5.34% (inactive).

These data come from PubChem BioAssay (Tox21).
